The source of these data is PubChem BioAssay AID504843 (Broad Institute, 2011).

About 360 (30%) of roughly 1,200 compounds were called active. Not all results are given here. Entries with a potency or affinity are not part of this list. Unmarked numbers belong to inactive results. How the calls were made is not given here.

The assay in a line: bacterial growth inhibition, dose response, counter-screen, BacTiter-Glo luminescence, cherry-picked samples (AID 504843).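 Further: growth measured after 8 h incubation at 30 °C; 0% = median of sample compound wells and -100% = antibiotic control wells.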 The following applies: BacTiter-Glo ATP luminescence; series mostly up to 15 µM; activity change, negative = inhibition: at the top concentration. For orientation: A counterscreen serves to expose hits that act by an unwanted route or on another target.
In the case of `O=C(CN1CCC(c2nc3ccccc3s2)CC1)NCc1cccs1`, the “activity change, negative = inhibition” value is -5.62%.
For `O=C(NCc1cccs1)Nc1cccc(Cl)c1` the value was -21.5%; for `COc1cc(/C=C2\C(=N)N3N=C(S(C)(=O)=O)SC3=NC2=O)ccc1OS(=O)(=O)c1ccc(C)cc1`, -1.12%.
For `COc1ccccc1NC(=O)C1=C(C)Nc2ncnn2C1c1ccc(C)o1` (stereo not given) the value was 16.6%; for `Cc1cc(C(=O)CSc2nnc(-c3ccc4c(c3)OCO4)o2)c(C)n1-c1ccc(F)cc1`, 3.73%; for `Cc1cccc2c1cnn2C(=O)CCC(=O)N1CC(C)CC(C)C1` (stereo not given), -0.753%.
With `CCC(C)N1CCC2(CC1)N=c1c(c3c4c5c(C)c(O)c3c(O)c1=NC(=O)C(C)=CC=C[C@H](C)[C@H](O)[C@@H](C)[C@@H](O)[C@@H](C)[C@H](OC(C)=O)[C@H](C)[C@@H](OC)C=CO[C@@](C)(O5)C4=O)N2` (stereo not given in full) the figure was -10.9%.
For the compound `O=C(Nc1ccncc1)c1ccc(Cl)c(Cl)c1`, the “activity change, negative = inhibition” value is 17.2%.
With `O=C(Nc1cccc(NC(=O)c2cccnc2)c1)c1ccccc1` the figure was 4.2%.
With `NC(=O)C1CCN(C(=O)c2ccco2)CC1` the figure was 1.49%; with `Cc1ccc2c(C)nc(/N=C(\N)NC(=O)N3c4ccccc4Sc4ccccc43)nc2c1`, 10.8%.
With `CNC(=O)C(=O)NCCN1CCN(S(=O)(=O)c2ccc3ccccc3c2)CC1` the figure was -7.41%; with `O=C(CCSc1ccccc1)N1CCN(C(=O)c2ccco2)CC1`, -5.32%; with `O=C(CCc1nnc2ccc(NCc3ccco3)nn12)N1CCN(c2ccccc2)CC1`, -4.72%.
Regarding `CC(=O)c1ccc(-c2cccc(-c3nc4ccccn4c3NC3CCCCC3)c2)cc1`, the “activity change, negative = inhibition” value was -0.443%.
For `CCOC(=O)c1sc(NC(=O)CCN2C(=O)c3cccc([N+](=O)[O-])c3C2=O)c(C(=O)OCC)c1C` the value was 14.2%; for `C#CCn1c(O)c(N=NC(=O)C(O)c2ccccc2)c2ccccc21` (stereo not given), -3%.
For `COc1ccc(C(=O)Nc2c3c(nn2-c2ccc(Cl)cc2)CS(=O)(=O)C3)cc1` the value was 8.38%.
With `c1ccc(Nc2nc(Nc3ccccc3)nc(N3CCNCC3)n2)cc1` the figure was 0.935%.
Consider `Cc1ccc(Nc2nnns2)cc1C`, for which the “activity change, negative = inhibition” value was -4.06%.
Consider `Cc1cc(=O)oc2cc(O)cc(O)c12`, for which the “activity change, negative = inhibition” value is 19.5%.
For `O=C(Nc1nnc(S(=O)(=O)N2CCCCCC2)s1)c1ccccc1Br` the value was 17.1%; for `CSc1ccccc1OCc1cc(C(=O)N(C)Cc2c(C)n[nH]c2C)no1`, 5.09%; for `CCc1ccc2c(CSc3nnnn3C)cc(=O)oc2c1`, 7.57%.
For `Cc1ncc(CN2CCN(CCC(C)C)C(CCO)C2)s1` (stereo not given) the value was -4.86%; for `CC(=O)C1C(c2ccc(Cl)cc2)NC(=O)NC1(O)C(F)(F)F` (stereo not given), -4.75%; for `Cc1cc(=O)[nH]c(Sc2c(-c3ccccc3)c3ccccc3[nH]c2=O)n1`, 16.9%.
For the compound `Cc1cc(C)n(CCC(=O)N/N=C/c2c(O)ccc3ccccc23)n1`, the “activity change, negative = inhibition” value is 20%.
As for `COC(=O)[C@H]1[C@H]2C[C@H]3c4[nH]c5ccccc5c4CCN3C[C@@H]2CC[C@@H]1O`, the “activity change, negative = inhibition” value was -8.06%.
For `CCC(=O)NC(c1ccccc1Cl)c1c(O)ccc2ccccc12` (stereo not given) the value was -3.81%.
`Cc1ccsc1C1C(C#N)=C(N)OC2=C1C(=O)CC(C)C2` (stereo not given): the “activity change, negative = inhibition” value was -0.951%.
Consider `COc1cccc(C2CC(c3c(-c4ccccc4)c4cc(Cl)ccc4[nH]c3=O)=NN2S(C)(=O)=O)c1OC` (stereo not given), for which the “activity change, negative = inhibition” value was 7.14%.
For `CCn1c(SCC(=O)Nc2ccc(F)cc2)nnc1-c1cnccn1` the value was 9.67%; for `CNC1=CC(=O)CC(c2ccccc2)C1` (stereo not given), -15.1%.
With `COc1ccc(OCc2nnc3n2N=C(c2ccccc2)C(CC(=O)O)S3)cc1` (stereo not given) the figure was 14.5%; with `Cn1cccc1CNCC(O)c1ccccc1` (stereo not given), -0.635%; with `Cn1c(SCC(=O)NCc2cccs2)nnc1-c1ccc(S(=O)(=O)N2CCCC2)cc1`, 11%.
With `CN(C)S(=O)(=O)c1cccc(NC(=O)C2CCN(S(=O)(=O)c3cccs3)CC2)c1` the figure was 12.5%; with `CCCCCN(C(=O)CCC(=O)OCC(=O)N(C)Cc1ccc(C)cc1)c1c(N)n(CCCC)c(=O)[nH]c1=O`, -1.92%.
As for `CCCCn1c(N)c(N(CC)C(=O)c2ccc(Cl)c(Cl)c2)c(=O)[nH]c1=O`, the “activity change, negative = inhibition” value is 8.09%.
With `CC1(C)CC(NC(=O)c2ccc(-c3ccc([N+](=O)[O-])cc3)o2)CC(C)(C)N1` the figure was -7.62%.
For `CC(O)(CC(=O)CC(=O)c1ccccc1)c1ccccc1` (stereo not given) the value was -0.437%; for `COc1ccc(C2CC(=O)c3cnc(NC(=O)c4ccccc4)nc3C2)c(OC)c1` (stereo not given), -3.54%; for `S=c1[nH]nc(-c2cccnc2)n1C1CCCCC1`, 6.26%.
With `COCc1cc(=O)[nH]c2cc(NC(=O)C(F)(F)F)c(C)cc12` the figure was 13.1%; with `CCOc1ccccc1C1C(C(N)=O)=C(C)Nc2nc(-c3ccccc3Cl)nn21` (stereo not given), 9.98%.
As to `COc1ccc(C2C(C#N)=C(N)Oc3c2sc2nc(C)cc(C)c32)cc1` (stereo not given), the “activity change, negative = inhibition” value is 17.4%.
With `Cc1cc(-n2c(C)cc(C(=O)COc3cccnc3[N+](=O)[O-])c2C)no1` the figure was -3.66%.
With `Cc1ccc2cccc(OCC(=O)N3CCc4ccccc43)c2n1` the figure was -10.9%; with `CC(C)C[C@H]1C(=O)N2CCC[C@H]2[C@]2(O)O[C@](NC(=O)[C@@H]3C=C4c5cccc6[nH]c(Br)c(c56)CC4N(C)C3)(C(C)C)C(=O)N12` (stereo not given in full), -4.13%; with `CCC(C)OC1OC(CO)C(O)C(O)C1NC(C)=O` (stereo not given), 13.9%.
For `CC(C)OC(=O)c1c(NC(=O)c2ccco2)sc2c1CCCC2` the value was 17.8%; for `COc1ccc(S(=O)(=O)N2CCCOC2CNC(=O)C(=O)NCCCN2CCOCC2)cc1` (stereo not given), -0.455%; for `CCOC(=O)c1c(NC(=O)CCC(=O)O)sc2c1CC(C)(C)OC2`, 15.3%.
Take `Cc1ccc(C(=O)N/C(=C\c2ccc(C(C)C)cc2)C(=O)NCCCN2CCOCC2)cc1`: the “activity change, negative = inhibition” value is -15.5%.
For `Cc1cc(NC(=O)C2CC2)ccc1NC(=O)c1cccs1` the value was -17.9%.
In the case of `O=C1OCc2ccc(NC(=O)C3CC3)cc21`, the “activity change, negative = inhibition” value is 1.73%.
With `COc1ccc(-c2nc(C#N)c(NCC3CCCO3)o2)cc1OC` (stereo not given) the figure was -1.88%; with `CCOC(=O)CSc1cc(CS(C)(=O)=O)nc(-c2ccccn2)n1`, 7.55%; with `CC1CCN(CC[C@H]2CCCN2S(=O)(=O)c2cccc(O)c2)CC1`, 2.47%.
For `Cc1ccc(C(=O)c2cnc3ccccc3c2-c2ccccc2)cc1` the value was -8.6%; for `CN(C)CCCNC(=O)C(=O)NCC1CCCO1` (stereo not given), -5.29%; for `CN(C(=O)c1cc2sccc2n1C)C1CCCCC1`, 12.9%.
For `Cc1nn(Cc2ccccc2)c(C)c1NC(=O)c1noc2c1CCc1ccccc1-2`, the “activity change, negative = inhibition” value is -0.677%.
As to `Cc1ccc(Cn2nc(C)c(NC(=O)c3cc(C)no3)c2C)cc1`, the “activity change, negative = inhibition” value was 7.15%.
With `O=C(CCCc1ccccc1)Nc1ccc2c(c1)OCCO2`, the “activity change, negative = inhibition” value is -10%.
Turning to `O=C(NCCc1ccccc1)c1n[nH]c2ccccc12`, the “activity change, negative = inhibition” value is 6.31%.
With `Cc1ccc(-n2c3nc(=O)[nH]c(=O)c-3cc3c(C)nn(-c4ccccc4)c32)c(C)c1` the figure was 8.81%; with `N#Cc1cn(CC(=O)N2CCCc3ccccc32)c2ccccc12`, 9.03%.
On to `CC1CCc2nc(N)c(C#N)c(-c3ccncc3)c2C1` (stereo not given), for which the “activity change, negative = inhibition” value was 16.1%.
For `COc1ccc(-c2ccc(-c3noc(-c4ccccc4OC)n3)c(OC)n2)cc1` the value was 11.3%; for `CC(C)c1cc(C(=O)NCc2ccco2)no1`, 14.4%; for `CCN(CC)S(=O)(=O)c1ccc(S(=O)(=O)Nc2ccc3c(c2)oc2ccccc23)cc1`, 2.45%.
`C/C(=C\C(=O)OCCCCCCCCC(=O)O)C[C@@H]1OC[C@H](C[C@@H]2O[C@H]2[C@@H](C)[C@H](C)O)[C@@H](O)[C@H]1O`: the “activity change, negative = inhibition” value was 0.167%.
For `COc1ccc(S(=O)(=O)N(C)C)cc1NC(=O)CSc1nnc(-c2cccnc2)o1` the value was 6.6%.
With `CC1=CC(C)(C)N2C(=O)C3(C(C#N)=C(N)OC4=C3C(=O)CCC4)c3c(C)c(C)cc1c32` (stereo not given), the “activity change, negative = inhibition” value is 5.51%.
For the compound `CC1(C)CC(=O)C=C(NCCN2CCN(C(=O)Nc3ccccc3)CC2)C1`, the “activity change, negative = inhibition” value was 19.7%.
For `COCCCN=C(c1ccco1)n1c(=S)nc(-c2ccco2)n(CCCOC)c1=S`, the “activity change, negative = inhibition” value is 6.13%.
With `CSc1ccccc1NC(=O)CN(C)CC(=O)Nc1ccc(S(=O)(=O)N2CCCC2)cc1` the figure was 6.77%; with `O=C(COc1ccc([N+](=O)[O-])cc1)Nc1cc(S(=O)(=O)N2CCCCC2)ccc1N1CCCCC1`, 8.82%.
With `Cc1c(C)c2c(C)nn(-c3ccccc3)c2[nH]c1=O` the figure was -4.55%.
For `CC(C)C(c1nnnn1C1CCCC1)N1CCC(C(N)=O)CC1` (stereo not given) the value was -2.09%.
For the compound `Cc1ccc(-n2nnnc2-c2cnc3cc4c(cc3c2C)OCO4)cc1`, the “activity change, negative = inhibition” value is 1.35%.
For `O=C(Cc1ccccc1Cl)c1ccccc1` the value was 10%; for `O=C(NCc1ccccn1)C1CC(c2ccccc2O)=NO1` (stereo not given), -9.99%.
With `COc1cc2cc(CN(CCO)S(=O)(=O)c3ccccc3Cl)c(=O)[nH]c2cc1OC` the figure was 0.781%; with `COC(=O)Nc1ccc2c(c1)N(C(=O)CCN1CCOCC1)c1ccccc1S2`, -14.7%; with `CC(C)(C)OC(=O)N(CCc1ccccc1)Cc1cccc(OCc2cccc(NC(=O)/C=C/c3ccccc3)c2)c1`, 7.89%.
For `CCc1ccc(N2CC34C=CC(O3)C(C(=O)OC(C)C)C4C2=O)cc1` (stereo not given) the value was 18.4%.
With `Cc1nnc(SCc2ccccc2CSc2nnc(C)s2)s1`, the “activity change, negative = inhibition” value was 1.42%.
For `Cc1onc(-c2c(F)cccc2Cl)c1C(=O)Nc1sc2c(c1C#N)CCC(C(C)(C)C)C2` (stereo not given) the value was -16.8%.
With `Cc1onc(-c2ccccc2)c1C(=O)NCc1ccc(F)cc1` the figure was -6.92%; with `Cn1c(C(=O)NCc2cccs2)cc2c(=O)n(C)c3ccccc3c21`, -14.9%.
Take `CCCOc1ccc(/C(O)=C2/C(=O)C(=O)N(CCN(C)C)C2c2ccc(O)c(OC)c2)cc1` (stereo not given): the “activity change, negative = inhibition” value was 8.34%.
Consider `COC(=O)CSc1ccc(C#N)c(SCC(=O)OC)c1`, for which the “activity change, negative = inhibition” value is 10.5%.
With `CCN(CC)C(=O)C1=C(C)NC(=O)NC1c1c(F)cccc1Cl` (stereo not given) the figure was 9.12%; with `CCOC(=O)C1=C(C)NC(=S)NC1c1cc(C)sc1C` (stereo not given), 1.75%.
For `Nc1ccc2c(c1)-c1ccccc1S(=O)(=O)N2` the value was -7.08%; for `CCCOc1cccc(C(=O)Nc2ccc(Br)cc2F)c1`, 13.1%; for `CCOC(=O)c1ccccc1-n1nnnc1C`, 14.4%.
For `O=C(CNc1ccc(Cl)cc1)c1ccc(Br)cc1` the value was 12.4%.
On to `COC(=O)COc1cc2ccccc2cc1C(=O)Nc1ccccc1`, for which the “activity change, negative = inhibition” value is 11.7%.
For `O=S(=O)(/N=C(/Nc1ccccc1)c1ccccc1)c1cccs1` the value was 14.9%; for `CCc1ccc(C(=O)Nc2ccc(S(=O)(=O)Nc3nc(C)cc(C)n3)cc2)o1`, -4.41%; for `COc1ccc(-c2cc(C(=O)Oc3ccc([N+](=O)[O-])cc3)c3ccccc3n2)cc1`, 13.5%.
